Hit rate of the full screen: of about 96,000 compounds, about 19,000 (20%) were called active.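 The calls were made as follows: active = blocking of liver enzyme CYP2C9 beyond about 50% at 5 µM (limit read from the data); inactive = the rest.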 Only a sample is shown.

The target in this assay is Cytochrome P450 2C9 (Homo sapiens) (UniProt P11712). As to the kind of experiment: blockers of cytochrome P450 2C9 activity – biochemical, luminescence, ADME assay, primary screen (AID 777). The following applies: CYP2C9 Supersomes, luciferin-H conversion, at 5 µM, active compounds read high.
Chain of Cytochrome P450 2C9 (Homo sapiens) (P11712 whole entry, looked up): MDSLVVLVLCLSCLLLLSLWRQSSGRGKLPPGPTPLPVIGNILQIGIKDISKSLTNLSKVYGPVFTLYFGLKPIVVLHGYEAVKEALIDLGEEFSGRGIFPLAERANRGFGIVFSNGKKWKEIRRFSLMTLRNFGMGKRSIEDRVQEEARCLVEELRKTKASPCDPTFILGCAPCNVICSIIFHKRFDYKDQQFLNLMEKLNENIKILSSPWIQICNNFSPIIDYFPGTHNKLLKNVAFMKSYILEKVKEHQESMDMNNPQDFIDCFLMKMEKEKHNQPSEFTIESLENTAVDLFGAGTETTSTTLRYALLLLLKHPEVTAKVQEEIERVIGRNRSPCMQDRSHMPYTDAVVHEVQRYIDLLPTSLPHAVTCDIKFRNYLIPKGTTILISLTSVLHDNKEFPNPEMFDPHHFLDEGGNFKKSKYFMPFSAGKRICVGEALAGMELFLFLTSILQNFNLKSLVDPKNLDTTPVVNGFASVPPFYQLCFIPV
One may read the inhibition as the change of the read-out against control, counted positive when it falls. Take `Brc1cccc(-c2nnc3n2CCC3)c1`: the inhibition was -21.9% (inactive).
With `CC(C)COC(=O)C1C2C=CC3(CN(C(C)c4ccc(Br)cc4)C(=O)C13)O2` (centres undefined), the inhibition is 9.2% (inactive).
As to `COc1ccccc1NC(=O)C1=C(C)Nc2nnnn2C1c1cccc(Br)c1` (centres undefined), the inhibition was 41% (inactive).
As for `CCOc1cccc(-c2nn3c(-c4ccccn4)nnc3s2)c1`, the figure is 23.2% (inactive); as for `Cc1ccc2c(c1)c1ncnc(N3CCc4ccccc4C3)c1n2C`, 73% (active).
For `Cc1ccc(C)c2[nH]c(=O)c(CCNC(=O)CC(C)C)cc12`, the inhibition was 30.9% (inactive).
For `COc1cc(/C=N\NC(=O)C2C(=O)NCC2c2ccccc2)cc(OC)c1O` (centres undefined), the inhibition is -9.3% (inactive).
For the compound `COCCNC(=O)Cn1cc2c(n1)CCCCC2`, the inhibition is 1.8% (inactive).
Consider `CCN(CC)S(=O)(=O)c1ccc2c3c(cccc13)C(=O)S2`, for which the inhibition is -46.8% (inactive).
For the compound `Cc1cccc(OCCCC(=O)Nc2ccc(S(=O)(=O)N3CCCC3)cc2)c1`, the inhibition was 65.2% (active).
As for `COc1ccc(OC)c(C(=O)c2coc3ccc(OC)cc23)c1`, the inhibition was 68.5% (active).
On to `CCCCN(CC)C(=O)CN(C)S(=O)(=O)c1cccc2nsnc12`, for which the inhibition is 16.6% (inactive).
Consider `CSCC[C@H](NC(=O)NCCc1ccc(F)cc1)C(=O)O`, for which the inhibition was 14.5% (inactive).
With `CCOc1ccc(/C(O)=C2/C(=O)C(=O)N(Cc3cccnc3)C2c2ccc(N(C)C)cc2)c(C)c1` (centres undefined), the inhibition was 20.8% (inactive).
With `O=C(NC1CCCCC1)C1CCCN(S(=O)(=O)c2cccs2)C1` (centres undefined), the inhibition was 68.3% (active).
With `CCOC(=O)c1cc(NC(=O)c2cccnc2)cc(C(=O)OCC)c1`, the inhibition was 37.8% (inactive).
`CC1CCCCN1S(=O)(=O)c1ccc(C(=O)Nc2nnc(-c3cccs3)o2)cc1` (centres undefined): the inhibition was 7.8% (inactive).
In the case of `O=C(Nc1nc2ccc(S(=O)(=O)N3CCCC3)cc2s1)C1CCCO1` (centres undefined), the inhibition was 46.1% (inactive).
As for `CS(=O)(=O)N(CC(=O)N1CCN(Cc2ccccc2)CC1)c1ccc2c(c1)OCCO2`, the figure is -0.9% (inactive).
For the compound `COc1ccc(-c2cc(C(=O)NC(C(=O)O)C(C)C)c(C)o2)cc1OC` (centres undefined), the inhibition was 21% (inactive).
As for `CCCC(=O)Nc1ccc(C(=O)NCCCn2ccnc2)cc1`, the figure is 42.1% (inactive).
As to `CC1(C)CC(=O)C=C(NC2CC(C)(C)NC(C)(C)C2)C1`, the inhibition is 9.6% (inactive).
To `O=C(CSc1nnc(-c2ccncc2)n1C1CCCCC1)Nc1ccccc1` belongs 38.6% (inactive).
As for `COC(=O)c1ccc(NC(=O)c2ccco2)cc1`, the figure is 24% (inactive); as for `COc1cc(OC)cc(C(=O)Nc2ccc(-c3nc4ccccc4o3)c(O)c2)c1`, -18.6% (inactive); as for `CCOc1ccccc1C1NC(=O)NC(C)=C1C(=O)OCc1ccco1` (centres undefined), 75.3% (active).
With `COc1ccc(OC)c(NC(=O)CC(Cc2ccccc2OC)C(=O)O)c1` (centres undefined), the inhibition was 40.6% (inactive).
On to `Cn1ncc(Br)c1C(=O)NCc1cccs1`, for which the inhibition is 1.5% (inactive).
In the case of `CCCCSc1nnc(-c2ccc(C)cc2)o1`, the inhibition is 31.3% (inactive).
Consider `CC1CCC(NS(=O)(=O)c2ccc3c(c2)n(C)c(=O)c(=O)n3C)CC1` (centres undefined), for which the inhibition was 8.5% (inactive).
Consider `O=C(CN1CCN(C(=O)c2cccc(F)c2)CC1)Nc1ccccc1F`, for which the inhibition was 27.5% (inactive).
Take `C/C(=N\c1nc2ccccc2n1C)c1cc(Cl)ccc1O`: the inhibition is -7.5% (inactive).
As for `C/C(=C\c1ccco1)C1Nc2cccc3cccc(c23)N1`, the inhibition was 55.5% (active).
As for `Cc1nc(N2CCCC2C(=O)O)c2oc3ccccc3c2n1` (centres undefined), the inhibition is -6.6% (inactive).
As for `CCCCNc1nc2ccccc2nc1NS(=O)(=O)c1cccs1`, the inhibition is 32.1% (inactive).
`CC(C)C(C(=O)NC1CCCCC1)N(CC1CCCO1)C(=O)CNS(=O)(=O)c1ccc(F)cc1` (centres undefined): the inhibition was -3.2% (inactive).
As for `OCCN(Cc1ccccc1)Cc1ccc(Cl)cc1`, the inhibition was 87.6% (active).
As for `CCc1ccccc1NC(=O)CSc1nnc([C@@H](NC(=O)OC(C)(C)C)C(C)CC)o1` (some centres undefined), the inhibition was 66.7% (active).
Regarding `COc1cc2[nH]c(=S)n(CCN3CCCCC3C)c(=O)c2cc1OC` (centres undefined), the inhibition is 23.6% (inactive).
In the case of `O=C(NC(=O)c1ccc(Cl)c(Cl)c1)OC1CCS(=O)(=O)C1` (centres undefined), the inhibition is -16.4% (inactive).
Regarding `C=CCN(C(=O)Nc1ccc2oc(C)nc2c1)c1ccccc1`, the inhibition is 22.8% (inactive).
To `COc1ccc(C(=O)Nc2cc(C)ccc2NC(=O)COc2ccccc2)cc1` belongs 6.9% (inactive); to `CC12CN(Cc3ccccc3)CC(C)(CN(Cc3ccccc3)C1)C2=NO`, -1.5% (inactive); to `Cc1cc2c(=O)n(C)c(SCC(=O)c3cc4ccccc4o3)nc2s1`, 95.9% (active).
As for `O=C(c1ccco1)N1CCN(C(=O)c2ccc(COc3ccc(F)cc3)o2)CC1`, the inhibition is 33.7% (inactive).
On to `O=C(Cn1c(=O)sc2ccccc21)Nc1ccc2c(c1)OCCO2`, for which the inhibition is 7% (inactive).
Consider `Cc1ccc2[nH]c(=O)c(CN(CCCN(C)C)C(=O)Nc3cccc(Cl)c3)cc2c1`, for which the inhibition was 1.4% (inactive).
As for `CCCOC(=O)Cc1c(O)c2ccccc2[nH]c1=O`, the figure is -19.5% (inactive); as for `N#CCCN1CCN(S(=O)(=O)c2ccc(S(=O)(=O)NC3CCCCC3)cc2)CC1`, 58% (active).
`O=C1c2ccccc2C(O)N1Cc1ccccc1` (centres undefined): the inhibition is -2.8% (inactive).
As for `COc1ccc(-c2n[nH]c(C)c2-c2ccc(OC)c(OC)c2)c(O)c1`, the figure is 98.8% (active).
Consider `COc1ccc2c(c1)SC(C)CC2=O` (centres undefined), for which the inhibition was 12.7% (inactive).
For the compound `O=C(CN1CCOCC1)Nc1ccc(NC(=O)CN2CCOCC2)c(Cl)c1`, the inhibition is -1.8% (inactive).
Take `Cc1ccc(C)c(NC(=O)C2CCCN2C(=O)OC(C)(C)C)c1` (centres undefined): the inhibition was -1.5% (inactive).
For the compound `Cc1ccccc1CSCC(=O)NC(=O)NC(C)(C)C`, the inhibition is 62.3% (active).
As to `COc1ccccc1N=C1SC(C)CN1C(=O)C1CCC1` (centres undefined), the inhibition was -6.6% (inactive).
As for `O=C(N1CCOCC1)N1CCOCC1`, the inhibition is -8.2% (inactive).
To `O=C(Cn1cnc2ccccc2c1=O)NCC1COc2ccccc2O1` (centres undefined) belongs 61.2% (active); to `COc1ccc(CNC(=O)C2CCN(S(=O)(=O)N3CCOCC3)CC2)cc1`, -2.7% (inactive).
Regarding `CCC(Sc1nncn1C)C(=O)Nc1nnc(-c2ccc(Cl)cc2)s1` (centres undefined), the inhibition was 32.9% (inactive).
As for `CC1CC(C)CN(C/C=C/c2ccccc2[N+](=O)[O-])C1` (centres undefined), the inhibition was 9.8% (inactive).
On to `CCN1CCN(c2ccc([N+](=O)[O-])cc2C(=O)c2ccc(Cl)cc2)CC1`, for which the inhibition is -60.5% (inactive).
As for `O=C(CCCCCn1c(=O)[nH]c2ccccc2c1=O)NCCc1c[nH]c2ccccc12`, the inhibition was 63.8% (active).
In the case of `CCOc1cc(/C=N/O)cc(Br)c1OC`, the inhibition is 17.9% (inactive).
For `Cc1ccc(O)c(NC(=O)COc2cc(C)ccc2C)c1`, the inhibition was -59.4% (inactive).
For `O=C(Cc1cccs1)N1CCCC(c2nc(-c3ccc(S(=O)(=O)N4CCCC4)cc3)no2)C1` (centres undefined), the inhibition is 47.8% (inactive).
In the case of `O=c1c(F)cn(C2CCCO2)c(=O)n1Cc1ccccc1Cl` (centres undefined), the inhibition was 15.2% (inactive).
As for `COc1cccc(N2CCN(C(=O)C3CCCN(S(=O)(=O)c4cnc[nH]4)C3)CC2)c1` (centres undefined), the figure is 36.6% (inactive); as for `CSCCC(NC(=O)COc1ccccc1)C(=O)OCC(=O)c1cc2ccccc2o1` (centres undefined), 43.3% (inactive).
To `O=C(CC(Cc1ccccc1)C(=O)O)NCCc1ccc2c(c1)OCO2` (centres undefined) belongs 75.5% (active); to `CCn1c(SCC(=O)Nc2ccc(S(=O)(=O)Nc3onc(C)c3C)cc2)nnc1-c1ccccc1`, 18.2% (inactive); to `Cc1ccc(C(c2nnnn2CS(=O)(=O)c2ccc(C)cc2)N2CCC(C(N)=O)CC2)cc1` (centres undefined), 6.2% (inactive).
As for `COc1cccc(-c2nc(S(=O)(=O)c3ccccc3)c(N3CCOCC3)o2)c1`, the figure is 27.5% (inactive); as for `Cc1cc(C)c(OCC(=O)N/N=C/c2ccco2)c(C)c1`, -17.6% (inactive); as for `CCSc1nnc(-c2cc3c(s2)-c2ccccc2CC3)o1`, -16.8% (inactive).
Consider `O=C(Nc1nnc(SCc2ccccc2)s1)c1ccco1`, for which the inhibition was 6.2% (inactive).
Consider `CC(C)CC[n+]1ccn(C2=C([O-])c3ccccc3C(=O)/C2=N\S(=O)(=O)c2ccccc2)c1`, for which the inhibition is 40.4% (inactive).
As to `COC(=O)c1ccc(/C=N\n2c(C)nnc2C)cc1`, the inhibition was -3.4% (inactive).
For `Cc1ccc2nc(Nc3ccccc3O)nc(-c3ccccc3)c2c1`, the inhibition is 13.8% (inactive).
Turning to `O=C(O)CC(Cn1cnnn1)c1ccccc1` (centres undefined), the inhibition is -8.1% (inactive).
As for `CC12CCC(C(=O)N3CCN(c4ncccn4)CC3)(c3nc4ccccc4nc31)C2(C)C` (centres undefined), the figure is 51.5% (active).
`Cc1noc(C)c1S(=O)(=O)N1CCCC(C(=O)Nc2nccs2)C1` (centres undefined): the inhibition was 56.5% (active).
To `O=C(CN1C(=O)COc2ccccc21)Nc1ccc(F)cc1` belongs 39% (inactive).
For the compound `Clc1ccc(Cn2ncc3c(NCc4cccnc4)ncnc32)cc1`, the inhibition is 49.7% (inactive).
Consider `CCC(CC)C(=O)Nc1cccc(C(=O)N2CCCC2)c1`, for which the inhibition was 12.7% (inactive).
Take `c1csc(CN2CCN(Cc3cccs3)C2c2cccs2)c1`: the inhibition was -9% (inactive).
For `O=C(CN1CCN(S(=O)(=O)c2ccc(F)cc2)CC1)Nc1ccccc1F`, the inhibition is 40.4% (inactive).
`Cc1nnc(NC(=O)CSc2nccn2-c2cccc(C)c2C)s1`: the inhibition is 39.9% (inactive).
As for `O=C(COc1cccc(-n2cnnn2)c1)NCCC1=CCCCC1`, the figure is 79.4% (active).
As for `COc1cc(SC)ccc1C(=O)NCCOc1ccccc1Cl`, the figure is 28.9% (inactive); as for `O=C(c1ccccc1Oc1ccccc1)N1CCN(c2ccc(F)cc2)CC1`, 77% (active).
For `COC(=O)CNC(=O)c1ccc2c(c1)S(=O)(=O)c1ccccc1C2=O`, the inhibition is -14.1% (inactive).
`O=C(NCc1ccco1)c1cccn2c(=O)c3c4c(sc3nc12)CCCC4`: the inhibition is 59.8% (active).
In the case of `N#CCCN(CCC#N)c1nnc(-c2ccccc2)s1`, the inhibition was 2.8% (inactive).
To `Fc1c(F)c(C(F)(F)F)c(F)c(F)c1N1CCN(c2ccc3nnc(C(F)(F)F)n3n2)CC1` belongs 5.9% (inactive).
As to `COc1ccc(S(=O)(=O)N(C)CC(=O)Nc2ccc3c(c2)OCCO3)cc1OC`, the inhibition is 27.4% (inactive).
For the compound `O=C(Cc1ccc(-n2c(=O)[nH]c3ccccc3c2=O)cc1)N1CCN(c2cccc(Cl)c2)CC1`, the inhibition is 57.5% (active).
To `Cn1c(=O)n(C)c2cc(CNc3ccc(N4CCOCC4)c(C(=O)O)c3)ccc21` belongs -13.6% (inactive).
Consider `N#CC1=C(SCc2ccccc2)NC(=O)C(C#N)C12CCCC2` (centres undefined), for which the inhibition was 46.5% (inactive).

Source of the values: PubChem BioAssay AID777 (Sanford-Burnham Center for Chemical Genomics, 2007).
